High-throughput results from PubChem.
PPARg SRC-2 ag – promotes SRC-2 coactivator recruitment by human PPARgamma; P37231; PPARgamma LBD-SRC-2 recruitment, biochemical; activation, % at 8 µM; 200,000 tested, 0.34% active; AID 1032; in the data active = activation above about 22%
Target sequence (P37231 whole entry, looked up, the tested form may be a part): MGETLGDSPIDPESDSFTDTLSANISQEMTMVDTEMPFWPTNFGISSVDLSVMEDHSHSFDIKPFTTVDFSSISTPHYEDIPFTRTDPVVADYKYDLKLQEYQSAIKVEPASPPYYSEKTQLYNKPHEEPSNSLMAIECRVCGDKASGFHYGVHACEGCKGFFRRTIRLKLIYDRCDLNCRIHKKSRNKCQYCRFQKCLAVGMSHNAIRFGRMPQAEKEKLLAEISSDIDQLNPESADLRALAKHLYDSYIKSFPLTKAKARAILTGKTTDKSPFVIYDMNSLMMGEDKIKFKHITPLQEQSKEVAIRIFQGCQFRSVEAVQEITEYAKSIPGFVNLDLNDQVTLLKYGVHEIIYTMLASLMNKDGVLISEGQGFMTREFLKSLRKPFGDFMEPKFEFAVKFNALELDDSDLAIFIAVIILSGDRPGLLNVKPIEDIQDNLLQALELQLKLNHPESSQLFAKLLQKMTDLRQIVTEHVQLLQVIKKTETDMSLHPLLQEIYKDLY
SRC2 TRFRET art – TR-FRET artefact, counter-screen to PPARgamma/SRC-2 agonist assay; hits give high values; TR-FRET ratio at 8 µM; 200,000 tested, 0.4% active; AID 1049
SRC3 TRFRET art – counter-screen for PPARgamma SRC-3 recruitment agonists: TR-FRET artefact; PPARgamma/SRC-3 format; hits give high values; 99,000 tested, 0.39% active; TR-FRET ratio at 8 µM; AID 1048
SRC1 TRFRET art – counter-screen for PPARgamma SRC-1 recruitment agonists: TR-FRET artefact | TR-FRET detection artefact counter-screen, emission ratio; hits give high values | TR-FRET ratio at 8 µM | 99,000 tested, 0.34% active; in the data active = TR-FRET ratio above about 2300
PPARg SRC-3 ag – PPARgamma-driven SRC-3 recruitment agonism; P37231; biochemical PPARgamma/SRC-3 coactivator recruitment assay; activation, % at 8 µM; 200,000 tested, 0.26% active; AID 731; in the data active = activation above about 23%
PPARg SRC-1 ag – PPARgamma-driven SRC-1 recruitment agonism | 200,000 tested, 0.41% active | PPARgamma-SRC-1 coactivator recruitment biochemical assay | activation, % at 8 µM | P37231; in the data active = activation above about 19%
PPARg SRC2 ag – confirmation of agonists of SRC-2 recruitment by human PPARgamma; 790 tested, 52% active; biochemical SRC-2 recruitment by PPARgamma; activation, % at 8 µM; AID 1297; shares compounds with PPARg SRC-3 ag; in the data active = activation above about 22%
PPARg SRC1 ag – confirmation of agonists of SRC-1 recruitment by human PPARgamma; shares compounds with PPARg SRC-3 ag; PPARgamma–SRC-1 coactivator recruitment biochemical assay; activation, % at 8 µM; 790 tested, 43% active; AID 1300; in the data active = activation above about 20%
PPARg SRC3 ag – confirmation of agonists of SRC-3 recruitment by human PPARgamma. AID 1301. 790 tested, 29% active. shares compounds with PPARg SRC-3 ag. activation, % at 8 µM. biochemical PPARgamma-SRC-3 coactivator recruitment, agonist mode; in the data active = activation above about 24%
Hits are given with their value; - = inactive; . = no result given. In the library only some 0.9% were active in any assay of this set; here they are far more common. Rule as the data show it, unless noted: active = TR-FRET ratio above about 2000; inactive = the rest.

SMILES	PPARg SRC-2 ag	SRC2 TRFRET art	SRC3 TRFRET art	SRC1 TRFRET art	PPARg SRC-3 ag	PPARg SRC-1 ag	PPARg SRC2 ag	PPARg SRC1 ag	PPARg SRC3 ag
Cn1c(=O)n(CC(=O)N2CCC3(CC2)OCCO3)c(=O)c2ccccc21	-	-	-	-	-	-	.	.	.
CN1/C(=C\C=C\C2=[N+](C)c3ccc4ccccc4c3C2(C)C)C(C)(C)c2ccccc21	84	3050	.	.	70	42	49	39	37
O=C1NC(=O)C(CCc2ccccn2)(Cc2ccc3c(c2)OCO3)C(=O)N1CCc1ccccc1 (stereo unspecified)	-	-	.	.	-	-	.	.	.
COc1ccc(NC2=NC(C)(C)CS2)cc1	-	-	-	-	-	-	.	.	.
O=C(O)c1cccc2nc3ccccc3nc12	-	-	-	-	-	-	-	-	-
COc1ccc(NP(=O)(Oc2ccccc2OC)Oc2ccccc2OC)cc1	-	-	-	-	27	-	-	25	-
CN(C)c1ccc(/C=C/C=C2/C(=O)NC(=O)N(c3ccccc3)C2=O)cc1	29	2441	2895	2995	50	49	70	47	47
CN(C)S(=O)(=O)c1cc(NC(=O)COC(=O)Cc2ccccc2)ccc1Cl	-	-	-	-	-	-	.	.	.
c1ccc(-c2[nH]c[n+](CC3CO3)c2-c2ccccc2)cc1 (stereo unspecified)	-	-	-	-	-	-	.	.	.
COC(=O)c1c(N)n(Cc2ccc(OC)cc2)c2nc3ccccc3nc12	-	-	-	2577	-	-	.	.	.
CCn1c(=O)cc(SCC(=O)N2CCC3(CC2)OCCO3)c2ccccc21	61	2944	.	.	102	65	37	25	26
COC(=O)c1ccccc1-n1c(C)nc2ccccc2c1=O	-	-	.	.	-	-	.	.	.
